Bioassay records: PubChem, several laboratories
Sampled rows, rich in hits. Any-hit rate of the full collection: about 0.97%.
AI-2 QS mod: modulators of Vibrio harveyi AI-2 quorum sensing system; Vibrio harveyi JMH597 AI-2 luminescence/OD600 ratio, 9 h; stronger effect = lower value; strain lacks LuxN and CqsS sensors; 0 = neutral-control median; activity change, % at 7.5 µM; hit rate 0.4% among 300,000; in the data active = activity change below about -75%, passing the limit was not always enough;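 also: luminescence divided by OD600 gain over 9 h not by final OD600 alone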
S1P4 agonist: agonists of human S1P4 receptor; O95977; S1P4-expressing cell line, agonist reporter assay; activation, % at 4.98 µM; hit rate 0.35% among 220,000; AID 1509; in the data active = activation above about 11%;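 also: 0% = DMSO vehicle and 100% = reference agonist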
S1P4 antag: human S1P4 receptor antagonism | hit rate 0.26% among 220,000 | O95977 | inhibition, % at 4.98 µM | S1P4-expressing cells, antagonist mode, reporter read-out; in the data active = inhibition above about 29%;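 also: 0% = wells stimulated with agonist and 100% = vehicle wells without agonist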
Hsp70 act: Hsp70 transcriptional activation, primary screen; HeLa Hsp70 promoter luciferase reporter, luminescence; scaled: vehicle 0, proteasome-inhibitor control 100%; activation, % at 10 µM; hit rate 0.04% among 200,000;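 active = activation above the mean across all tested compounds plus 3 SD, cutoff set per campaign, cut at about 5.5% in these data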;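 also: 100% = MG132 at 30 µM as the positive control and 0% = DMSO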
S1P3 antag: antagonists of human S1P3 receptor. AID 485. CHO S1P3 NFAT-BLA reporter, FRET fluorescence, antagonist mode. inhibition, % at 4.98 µM. Q99500. hit rate 0.27% among 170,000;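 active = inhibition above the plate cutoff, the mean inhibition of test wells on that plate plus 3 SD, cut at about 28% in these data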;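 also: cells challenged with S1P at its EC80 of 0.8 µM; blue over green emission ratio from cleaved BLA substrate after 4 h stimulation; 0% = S1P-stimulated wells and 100% = unstimulated DMSO-only wells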
Target sequence (Q99500 whole entry, looked up): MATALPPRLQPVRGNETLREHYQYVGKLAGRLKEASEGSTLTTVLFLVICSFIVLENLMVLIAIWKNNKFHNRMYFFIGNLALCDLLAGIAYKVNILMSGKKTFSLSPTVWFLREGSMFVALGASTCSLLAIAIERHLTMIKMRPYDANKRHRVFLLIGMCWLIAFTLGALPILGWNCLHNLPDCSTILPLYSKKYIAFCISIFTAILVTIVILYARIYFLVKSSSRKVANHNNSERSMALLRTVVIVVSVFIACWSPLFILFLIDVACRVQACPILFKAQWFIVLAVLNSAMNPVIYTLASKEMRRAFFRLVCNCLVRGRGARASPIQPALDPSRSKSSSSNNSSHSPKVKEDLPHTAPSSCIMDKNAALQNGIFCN
Starred values were filed as active, the others as inactive; · = no result shown.

SMILES	AI-2 QS mod	S1P4 agonist	S1P4 antag	Hsp70 act	S1P3 antag
CSc1ccc(C(=O)C2CCCN(C(=O)c3nonc3C)C2)cc1 (stereo not drawn)	30.1	·	·	·	·
O=S(=O)(Nc1ccc(Cl)cc1)c1ccc(N2CCOCC2)c(NC(=S)NCCN2CCOCC2)c1	26.1	2.1	-11.2	-0.1	4.7
O=c1c2cc(Cl)ccc2nc(-c2ccc([N+](=O)[O-])cc2)n1O	-82.9*	0.0	6.1	-0.3	-7.1
Nc1nc2n[nH]nc2c(=O)[nH]1	-95.0*	·	·	·	·
CC(Oc1ccc(Br)cc1)C(=O)NNC(=O)CCN1CCN(c2ccccc2)CC1 (stereo not drawn)	-92.2*	·	·	·	·
O=C(CSc1nnnn1C1CC2CCC1C2)Nc1ccnc2ccccc12 (stereo not drawn)	·	0.1	-22.0	0.4	64.2*
CCCCNC(=O)COC(=O)c1ccc(NC(C)=O)cc1	11.5	0.2	5.7	-0.4	-19.2
O=C(NC(=S)Nc1ccc(F)c(Cl)c1)C1CC1	-78.3*	·	·	·	·
COc1ccc(NS(=O)(=O)c2cn(C)c(=O)n(C)c2=O)cc1	5.8	-0.5	12.2	·	-7.0
O=C(Sc1cccc2cccnc12)c1ccc(F)cc1	·	0.6	98.5*	1.6	8.9
COc1cc(NC(=O)Cc2cccc3ccccc23)c(C(=O)O)cc1OC	8.8	·	·	·	·
COc1ccccc1-n1cnnc1SC(C)C(=O)Nc1cccc([N+](=O)[O-])c1 (stereo not drawn)	2.3	1.9	-29.8	-0.2	-5.4
Cc1ccc(CSc2nnc(NC(=O)Cn3cnc4ccccc4c3=O)s2)cc1	-16.5	2.1	-26.9	0.5	-18.8
CCCCSC1=C(C#N)C(c2ccccc2C)CC(=O)N1 (stereo not drawn)	12.0	0.0	-5.2	-0.2	102.3*
COc1ccc(OCc2nnc(SCC(=O)Nc3ccccc3C#N)o2)cc1	25.2	·	·	·	·
Cc1cc(NC(=O)C(Cl)c2ccccc2)no1 (stereo not drawn)	-86.0*	·	·	·	·
CC(C)CCN1CCN(Cc2cccs2)CC1CCO (stereo not drawn)	13.4	-0.7	-19.0	-0.2	-8.5
O=C(COc1ccccc1)Nc1nnc(-c2ccc(Cl)s2)o1	-87.0*	-2.2	2.6	-0.1	0.6
COc1cc(C(C)=O)ccc1OCCCOc1cccc2cccnc12	25.4	·	·	·	·
COc1ccc(NC(=O)Cc2ccccc2)cn1	16.3	-0.1	6.0	-0.1	-3.7
Cc1ccc(CNC(=O)C(=O)Nc2nccs2)cc1	-25.0	-0.6	-14.7	-0.2	-24.4
COc1cc(/C=N/NC(=O)c2cncc(Br)c2)cc([N+](=O)[O-])c1O	-202.3*	-0.2	15.9	·	-19.3
O=C(Nc1ccc(Cl)cc1)Nc1csc([N+](=O)[O-])c1	-82.8*	-1.0	24.3	·	6.9
COc1ccc(-c2cc(C(=O)N/N=C/c3ccc4c(c3)OCO4)c3ccccc3n2)c(OC)c1	22.4	-0.5	-4.9	0.2	·
N#Cc1nc(-c2ccc(F)cc2)oc1NCc1ccco1	-59.3	-0.3	-12.0	·	-3.9
SMILES	AI-2 QS mod	S1P4 agonist	S1P4 antag	Hsp70 act	S1P3 antag
CN(C)c1ccc(CNC(=O)CCS(=O)(=O)c2ccc3c(c2)n(C)c(=O)c(=O)n3C)cc1	10.9	·	·	·	·
Cc1ccc(NC(=S)NC(=O)C2CC2)cc1Cl	-39.3	·	·	·	·
CCOC(=O)N1CCN(C(=O)c2cc(-c3ccc(OCC)cc3)nc3ccccc23)CC1	21.2	-0.2	-6.4	-0.1	11.8
COc1ccc(OCC(=O)NC2CCCN(Cc3ccc(Cl)cc3)C2)cc1 (stereo not drawn)	15.3	·	·	·	·
CC(=O)NC(C)C(c1cccs1)N1CCN(c2ccccc2)CC1 (stereo not drawn)	35.7	3.5	-12.7	0.1	63.6*
O=C(Nc1ccc(F)cc1F)c1ccc(S(=O)(=O)N2CCCCC2)cc1	9.7	·	·	·	·
Nc1nc(SCc2ccc(Cl)cc2Cl)n[nH]1	57.9	-0.2	20.8	0.1	1.1
CN(C)c1nc(N)nc(-c2nc3ccccc3s2)n1	9.0	1.1	-4.5	0.2	60.1*
COc1ccccc1C(=O)NC(=O)COC(=O)c1ccc(C)o1	10.0	·	·	·	·
CN(C)S(=O)(=O)c1ccc(C(=O)OCC2CC2(Cl)Cl)cc1 (stereo not drawn)	-77.1*	·	·	·	·
O=S(=O)(/C(=C/c1ccc(C(F)(F)F)cc1)c1nc2ccccc2[nH]1)c1ccccc1	8.7	-1.3	92.2*	2.9	8.0
CC(C)C[C@H](NC(=O)c1nc[nH]c1C(=O)NCc1ccccc1)C(=O)OC(C)(C)C	-3.7	0.8	11.3	-0.1	-25.7
O=C(Nc1cccnc1)c1ccc([N+](=O)[O-])o1	-107.8*	·	·	·	·
Cc1oc2c(c1C(=O)O)C(=O)c1ccccc1C2=O	-82.6*	1.8	1.2	0.3	-11.9
CC1=N/C(=C\c2ccc(OC(C)C)cc2)C(=O)N1c1ccc(C(=O)O)cc1	-82.5*	1.0	-2.1	-0.3	-5.3
COc1cccc(N2C(=O)C(CC(=O)Nc3ccc(F)cc3)N(C3CCCCC3)C2=O)c1 (stereo not drawn)	19.6	-0.4	12.9	0.1	102.9*
O=C(Cc1ccc([N+](=O)[O-])cc1)NCc1cccnc1	6.3	·	·	·	·
CCOC(=O)c1nc(N/N=C/c2ccccc2)sc1Br	-3.5	·	·	·	·
COC(=O)C1=NNC2(c3ccc(C)cc3)C(=O)N(c3ccc(C)cc3)C(=O)C12 (stereo not drawn)	20.0	1.4	-7.4	-0.5	-6.2
COc1ccc(C2C(C#N)=C(N)Oc3cc(C)[nH]c(=O)c32)cc1OC (stereo not drawn)	9.6	-0.2	14.9	·	4.1
CC(C)(C)c1ccc(C(=O)NCc2cccnc2)cc1	2.2	-0.8	-3.4	-0.4	74.7*
NS(=O)(=O)c1ccc(Oc2ccc(S(N)(=O)=O)cc2)cc1	25.7	1.1	-15.6	-0.2	-6.8
CCCS(=O)(=O)N1CCN(C(=O)c2cc(OC)cc(OC)c2)CC1	28.5	-1.3	5.4	-0.2	94.6*
Nc1nonc1C(=O)NCCN=Cc1cc(Cc2ccccc2)cc(Br)c1O	-149.1*	0.1	-7.0	0.5	·
CCC(=O)NC(C)C(c1cccs1)N1CCN(c2ccccc2)CC1 (stereo not drawn)	21.8	-2.8	-4.7	0.1	-19.8
SMILES	AI-2 QS mod	S1P4 agonist	S1P4 antag	Hsp70 act	S1P3 antag
O=C1CN(/N=C/c2ccc([N+](=O)[O-])o2)C(=O)N1	-89.3*	0.8	-2.7	-0.3	-0.7
Cc1cc(NC(=O)Cc2cccs2)no1	·	-0.3	-25.2	-0.3	18.8
Cc1cccc(C(=O)c2cn[nH]c2-c2ccc(C)cc2O)c1	27.7	·	·	·	·
CCOC(=O)c1[nH]c2ccc(OC)cc2c1NS(=O)(=O)c1ccc(Cl)s1	-84.2*	2.2	-5.6	-0.3	3.2
CCOC(=O)c1c(S(=O)(=O)NCC(=O)N2CCN(c3ccccc3)CC2)c(C)n(C)c1C	14.6	·	·	·	·
COc1ccc(CCNC(=O)C(=O)NCc2ccccn2)cc1	-79.0*	0.6	-16.8	-0.1	2.8
Cc1ccc(C)c(C(=O)CN2C(=O)CCC2=O)c1	16.8	0.0	7.5	-0.2	75.2*
O=c1c2ccccc2nc(/C=C/c2ccc([N+](=O)[O-])o2)n1CCCO	-84.2*	-0.1	1.5	0.7	·
CC(C)c1ccc(/C=C(\c2nc3ccccc3[nH]2)S(=O)(=O)c2ccccc2)cc1	12.8	-0.9	23.6	0.0	10.0
CN(CCOC(=O)CN1C(=O)c2ccccc2C1=O)C1=NS(=O)(=O)c2ccccc21	16.4	0.8	-3.1	-0.1	-3.4
COc1ccc(C(=O)CC(=O)Nc2ccc([N+](=O)[O-])cc2)cc1	-90.3*	·	·	·	·
COc1nc(Nc2nc3ccccc3c(=O)[nH]2)nc2ccc(C)cc12	23.4	-0.6	-9.4	·	69.9*
